# Rows were chosen to be rich in hits. Some 6.8% of all compounds tested hit in one or more screens of this group.
# T cruzi growth-1: T. cruzi intracellular proliferation inhibitors, primary screen, cell-based, beta-gal Tulahuen parasites, NIH3T3 host, luminescence | 5.9% of 77,000 active | T. cruzi beta-gal in NIH3T3, GalScreen luminescence, 90 h | inhibition, % at 8.34 µM | AID 624255, 2012;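 active = mean inhibition above about 93%, with at least 55% of replicates each passing it, limit read from the data, passing the limit was not always enough; inconclusive = only one of those two conditions holds; inactive = neither condition holds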
# C diff growth: C. difficile growth inhibitors, primary screen, HTS; Clostridium difficile clinical isolate growth, OD600, 24 h; hits give low values; AID 1259249, 2017; 0.25% of 86,000 active; growth activity, negative = inhibition, % at 16 µg/mL (by protocol);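 active = mean growth activity at or below -80% and every replicate also at or below -80%; inconclusive = mean at or below -80% but some replicate above -80%; inactive = mean growth activity above -80%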;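 also: 0% = DMSO wells and -100% = levofloxacin 16 µg/mL wells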
# Pf Dd2 inh: P. falciparum Dd2 growth inhibitors, primary screen, SYBR Green fluorescence, single dose replicates; 72 h; hits give low values; activity change, % at 10 µM; 2.3% of 94,000 active; AID 1159554, 2015; in the data active = activity change below about -80%; inconclusive = no clear call, values can overlap the other calls
# T cruzi growth-2: T. cruzi intracellular proliferation inhibitors, confirmation, cell-based, NIH3T3 host, beta-gal parasite, luminescence, cherry-pick | shares compounds with T cruzi growth-1 | T. cruzi beta-gal in NIH3T3, GalScreen luminescence, 90 h | inhibition, % at 8.35 µM | 72% of 5,600 active | AID 651739, 2012;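 active = mean replicate inhibition above about 95% and at least 55% of replicates individually reaching it, limit read from the data; inconclusive = only one of the two criteria is met; inactive = neither criterion is met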
# T cruzi growth-3: inhibitors of intracellular T. cruzi replication, confirmation, NIH3T3 host cells, beta-gal parasites, cherry-pick, set 2. shares compounds with T cruzi growth-1. T. cruzi beta-gal in NIH3T3, GalScreen luminescence, 90 h. inhibition, % at 2.09 µM. 21% of 5,600 active. AID 651740, 2012;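 active = mean inhibition above about 95%, with at least 55% of replicates also reaching it, limit read from the data; inconclusive = meets just one of the two conditions; inactive = meets neither condition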;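 also: plate controls were neutral control median for no effect and positive control median for full effect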
# 3T3 cytotox: cytotoxicity in mouse NIH/3T3 fibroblasts, confirmation, cytotoxicity control for T. cruzi proliferation inhibitor project, cell-based, cherry-pick, single point | shares compounds with T cruzi growth-1 | NIH/3T3 viability, CellTiter-Glo ATP luminescence, 90 h | cytotoxicity (signal decrease), % at 8.35 µM | 14% of 5,600 active;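 active = mean signal decrease across replicates above about 35% based on untreated-well scatter, with enough replicates individually passing, limit read from the data; inconclusive = no rule stated though some were filed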;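 also: 0% = median of neutral control wells and 100% = median of positive control wells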
# 3T3 cytotox 2: NIH/3T3 fibroblast cytotoxicity, confirmation, cytotoxicity control, cell-based, cherry-pick, single point, set 2. shares compounds with T cruzi growth-1. NIH/3T3 viability, CellTiter-Glo ATP luminescence, 90 h. inhibition, % at 24.9 µM. 56% of 5,600 active. AID 651744, 2012;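 active = mean loss of cell viability signal at or above a set limit, and enough replicates individually reaching it; inconclusive = meets only the mean limit or only the replicate share; inactive = meets neither condition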;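 also: 0% = median of neutral control wells and 100% = median of positive control wells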
# * marks the source's active call; other numbers are inactive results; ? = inconclusive; . = no result given.
SMILES,T cruzi growth-1,C diff growth,Pf Dd2 inh,T cruzi growth-2,T cruzi growth-3,3T3 cytotox,3T3 cytotox 2
COc1ccc2c3c(n(C)c2c1)[C@H](CO)N(C(=O)C1CC1)CC31CCN(CC2CCCC2)CC1,.,-4,-24,.,.,.,.
O=C(N[C@@H]1CC[C@@H](CCn2cc(-c3ccccn3)nn2)O[C@H]1CO)c1ccccc1,.,2,.,.,.,.,.
COCC(=O)N1C[C@@H]2[C@H](c3ccccc31)[C@@H](CO)N2Cc1cc(F)ccc1F,63,0,-10,.,.,.,.
C[C@@H]1CN([C@@H](C)CO)C(=O)c2cc(NC(=O)C3CCCCC3)ccc2O[C@@H](C)CCCCO[C@H]1CN(C)Cc1ccccc1,109*,-9,-63,108*,85,-18,45*
OC[C@@H]1[C@H](c2ccc(/C=C/c3ccccc3)cc2)[C@H]2CN(CCC(F)(F)F)CCCCN12,101*,41,-75,79,107*,73*,105*
CO[C@@H]1CN(C)C(=O)c2ccc(NC(=O)Nc3cccc(F)c3)cc2OC[C@@H](C)N(C(=O)Nc2cccc(F)c2)C[C@H]1C,24,.,-79,.,.,.,.
C[C@H]1CN([C@@H](C)CO)C(=O)c2cccc(NS(=O)(=O)c3cn(C)cn3)c2O[C@H]1CN(C)Cc1ccc2c(c1)OCO2,-86,-2,35,.,.,.,.
O=C(CN1CCOCC1)N1CCCCN2[C@H](C1)[C@H](c1ccc(C#Cc3ccccc3)cc1)[C@@H]2CO,78,-5,9,.,.,.,.
C[C@@H]1CN([C@H](C)CO)C(=O)Cc2cc(NC(=O)c3ccncc3)ccc2O[C@@H]1CN(C)Cc1ccccc1,45,-1,-29,.,.,.,.
C[C@H]1CN([C@@H](C)CO)C(=O)c2ccccc2-c2ccccc2CO[C@@H]1CN(C)Cc1ccncc1,?,2,-3,73,7,13,11
C[C@@H]1CCCCO[C@H](CN(C)C(=O)Nc2ccc(F)cc2)[C@H](C)CN([C@@H](C)CO)C(=O)c2cc(NC(=O)Nc3ccc(C(F)(F)F)cc3)ccc2O1,97*,4,-38,102*,115*,22,16
Cc1ccc(-c2ccc([C@@H]3[C@H](CO)N4CCCCN(S(=O)(=O)c5cccc(C)c5)C[C@@H]34)cc2)cc1,108*,-39,-79,?,98*,34,104*
Cc1noc(C)c1S(=O)(=O)N(C)C[C@@H]1OCCCC[C@@H](C)Oc2ccc(NS(C)(=O)=O)cc2C(=O)N([C@@H](C)CO)C[C@H]1C,-100,5,19,.,.,.,.
CC(C)NC(=O)Nc1cccc2c1O[C@@H](CN(C)C(=O)NC(C)C)[C@@H](C)CN([C@H](C)CO)C2=O,44,-3,7,.,.,.,.
CN(C)C(=O)C[C@H]1CC[C@@H]2[C@H](COC[C@H](O)CN2C(=O)C2CCCC2)O1,-18,13,33,.,.,.,.
C[C@@H]1CN([C@@H](C)CO)S(=O)(=O)c2ccc(-c3ccccc3)cc2O[C@H]1CN(C)Cc1cccc(F)c1,122*,8,-65,99*,?,40*,103*
O=C(c1ccc(F)cc1)N1CCCCN2[C@H](C1)[C@H](c1ccc(/C=C/c3ccccc3)cc1)[C@@H]2CO,?,-5,-13,?,35,22,103*
C[C@H](CO)N1C[C@H](C)[C@@H](CN(C)Cc2ccc(Oc3ccccc3)cc2)Oc2ccc(NC(=O)Nc3ccc(C(F)(F)F)cc3)cc2C1=O,68,.,-65,.,.,.,.
CCCC#Cc1ccc2c(c1)O[C@H](CN(C)Cc1ccc3c(c1)OCO3)[C@@H](C)CN([C@H](C)CO)S2(=O)=O,101*,19,.,98*,92,26,106*
COc1ccc(NC(=O)Nc2ccc3c(c2)C(=O)N([C@@H](C)CO)C[C@@H](C)[C@@H](CN(C)Cc2ccc(C(F)(F)F)cc2)OCCCC[C@H](C)O3)cc1,75,8,-76,.,.,.,.
O=C(NC1CCCC1)N1CCCCN2[C@H](CO)[C@@H](c3ccc(-c4ccncc4)cc3)[C@H]2C1,73,-6,3,.,.,.,.
C[C@H](CO)N1C[C@H](C)[C@@H](CN(C)Cc2ccc3c(c2)OCO3)Oc2c(NC(=O)c3ccncc3)cccc2C1=O,99*,-4,3,104*,89,-1,35*
C[C@@H]1CN([C@H](C)CO)C(=O)c2cc(NS(=O)(=O)c3ccc(Cl)cc3)ccc2O[C@@H]1CN(C)Cc1ccc(-c2ccccc2)cc1,?,14,10,98*,85,92*,105*
COc1ccccc1NC(=O)N1CCCCN2[C@@H](CO)[C@@H](c3ccc(C#CC4CCCC4)cc3)[C@@H]2C1,-3,58,-64,.,.,.,.
COc1ccc(S(=O)(=O)N(C)C[C@@H]2Oc3cc(C#CC4CCCC4)ccc3S(=O)(=O)N([C@@H](C)CO)C[C@H]2C)cc1,49,6,-73,.,.,.,.
SMILES,T cruzi growth-1,C diff growth,Pf Dd2 inh,T cruzi growth-2,T cruzi growth-3,3T3 cytotox,3T3 cytotox 2
COc1ccc(S(=O)(=O)Nc2cccc3c2O[C@@H](CN(C)Cc2ccc(C(=O)Nc4ccccc4N)cc2)[C@@H](C)CN([C@@H](C)CO)C3=O)cc1,?,15,-45,89,83,-3,37*
COc1cccc(C(=O)Nc2ccc3c(c2)C(=O)N(C)C[C@@H](OC)[C@H](C)CN(CCc2ccccc2)[C@H](C)CO3)c1,100*,.,?,104*,80,-16,-15
O=C(C[C@H]1C=C[C@H](NC(=O)CC2CC2)[C@@H](CO)O1)NCc1ccc(-c2ccccc2)cc1,8,.,20,.,.,.,.
C[C@@H]1CN([C@@H](C)CO)C(=O)c2cc(NC(=O)c3ccccc3)ccc2O[C@@H](C)CCCCO[C@H]1CN(C)C(=O)c1ccccc1,?,-4,-52,91,0,-2,0
C[C@H](CO)N1C[C@H](C)[C@@H](CN(C)Cc2ccc(C(F)(F)F)cc2)Oc2c(NC(=O)Nc3ccc(C(F)(F)F)cc3)cccc2C1=O,41,34,19,.,.,.,.
C[C@H]1CN([C@@H](C)CO)C(=O)c2cc(C#Cc3ccccn3)cnc2O[C@H]1CN(C)Cc1cncnc1,72,-1,19,.,.,.,.
Cc1noc(C)c1NC(=O)Nc1ccc2c(c1)C(=O)N(C)[C@H]1CC[C@H](CC(=O)N(C)C)O[C@H]1CO2,2,-3,5,.,.,.,.
O=C(Nc1cc(F)ccc1F)N1CCCCN2[C@H](C1)[C@H](c1ccc(C3=CCCCC3)cc1)[C@@H]2CO,78,11,6,.,.,.,.
C[C@@H]1CN([C@H](C)CO)C(=O)c2cccc(NC(=O)Nc3ccc(F)cc3)c2O[C@H]1CN(C)Cc1ccc(C(F)(F)F)cc1,18,7,-12,.,.,.,.
